# Laboratory results reported in PMC4081100, “A DNA-binding-site landscape and regulatory network analysis for NAC transcription factors in Arabidopsis thaliana”.
# Experiments:
# Experiment in all cases: universal protein binding microarray (PBM); transcription factors of Arabidopsis thaliana; high values mean tight binding
# GST-ANAC092(1-176) = biological target: T1, GST-ANAC092(1-176) (Arabidopsis thaliana, UniProt Q9FKA0 1-176); settings: protein: recombinant; tags: GST; chain copies: 2; dsDNA, one strand shown
# T1 sequence: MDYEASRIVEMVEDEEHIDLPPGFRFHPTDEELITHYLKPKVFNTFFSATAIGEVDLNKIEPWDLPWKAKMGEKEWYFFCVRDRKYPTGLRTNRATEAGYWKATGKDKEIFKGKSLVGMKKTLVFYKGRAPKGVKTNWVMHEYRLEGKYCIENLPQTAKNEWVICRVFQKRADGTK
# Method in brief: (§1)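 For zinc-finger proteins, zinc acetate was added while GST-tagged NAC-domain, full-length or DNA-binding-domain proteins were induced in cells. Purification used glutathione–Sepharose 4B, and quantification used A280 or anti-GST western blot. Custom all-10-mer Agilent 4 × 180K arrays, made double-stranded by primer extension, each received a protein at 200 to 500 nM final in duplicate. Scoring covered gapped and ungapped 8-mers, with binding given as the normalised enrichment score (E-score).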
# GST-ANAC019 NAC domain = biological target: T2, GST-ANAC019 NAC domain (Arabidopsis thaliana, UniProt Q9C932 14-162); settings: protein: recombinant; tags: GST; chain copies: 2; dsDNA, one strand shown
# T2 sequence: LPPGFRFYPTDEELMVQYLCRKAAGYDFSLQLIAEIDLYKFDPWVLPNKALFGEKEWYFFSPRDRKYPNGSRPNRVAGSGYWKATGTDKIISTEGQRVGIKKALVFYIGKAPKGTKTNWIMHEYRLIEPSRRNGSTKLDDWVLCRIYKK
# Method in brief: as §1
# GST-ANAC055(1-171) = biological target: T3, GST-ANAC055(1-171) (Arabidopsis thaliana, UniProt Q9LDY8 1-171); settings: protein: recombinant; tags: GST; chain copies: 2; dsDNA, one strand shown
# T3 sequence: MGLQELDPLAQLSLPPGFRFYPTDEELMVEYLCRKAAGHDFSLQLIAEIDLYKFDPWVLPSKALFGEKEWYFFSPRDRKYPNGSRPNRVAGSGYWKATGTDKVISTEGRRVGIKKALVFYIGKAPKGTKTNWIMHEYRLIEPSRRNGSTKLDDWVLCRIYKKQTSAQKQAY
# Method in brief: as §1
# GST-ATAF1 NAC domain = biological target: T4, GST-ATAF1 NAC domain (Arabidopsis thaliana, UniProt Q39013 7-158); settings: protein: recombinant; tags: GST; chain copies: 2; dsDNA, one strand shown
# T4 sequence: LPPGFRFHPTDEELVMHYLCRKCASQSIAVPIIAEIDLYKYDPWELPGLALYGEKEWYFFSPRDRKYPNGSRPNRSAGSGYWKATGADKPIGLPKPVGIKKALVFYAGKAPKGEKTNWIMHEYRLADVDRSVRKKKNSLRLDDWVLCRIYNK
# Method in brief: as §1
# [1] = biological target: T5, GST-ANAC092(1-285) full length (Arabidopsis thaliana, UniProt Q9FKA0 1-285); settings: protein: recombinant; tags: GST; chain copies: 2; dsDNA, one strand shown
# T5 sequence: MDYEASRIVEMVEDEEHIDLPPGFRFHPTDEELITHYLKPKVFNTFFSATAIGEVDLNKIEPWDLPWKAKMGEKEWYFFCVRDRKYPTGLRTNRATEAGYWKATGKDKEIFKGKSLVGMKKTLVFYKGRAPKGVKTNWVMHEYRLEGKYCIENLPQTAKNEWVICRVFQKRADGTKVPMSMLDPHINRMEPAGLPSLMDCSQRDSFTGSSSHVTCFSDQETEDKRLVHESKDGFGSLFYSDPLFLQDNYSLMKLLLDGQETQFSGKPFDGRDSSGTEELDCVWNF
# Method in brief: as §1
# GST-NAP(1-166) = biological target: T6, GST-NAP(1-166) (Arabidopsis thaliana, UniProt O49255 1-166); settings: protein: recombinant; tags: GST; chain copies: 2; dsDNA, one strand shown
# T6 sequence: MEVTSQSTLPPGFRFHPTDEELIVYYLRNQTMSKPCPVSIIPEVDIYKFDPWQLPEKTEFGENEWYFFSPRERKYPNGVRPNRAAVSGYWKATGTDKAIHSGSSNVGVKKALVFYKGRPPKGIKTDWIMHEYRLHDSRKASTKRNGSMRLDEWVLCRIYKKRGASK
# Method in brief: as §1
# GST-NST2(1-184) = biological target: T7, GST-NST2(1-184) (Arabidopsis thaliana, UniProt Q9M274 1-184); settings: protein: recombinant; tags: GST; chain copies: 2; dsDNA, one strand shown
# T7 sequence: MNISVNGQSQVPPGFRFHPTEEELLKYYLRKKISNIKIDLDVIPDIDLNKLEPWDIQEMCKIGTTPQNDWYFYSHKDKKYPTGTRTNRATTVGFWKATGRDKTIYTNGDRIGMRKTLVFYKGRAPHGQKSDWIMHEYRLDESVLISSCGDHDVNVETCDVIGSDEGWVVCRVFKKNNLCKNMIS
# Method in brief: as §1
# GST-NTL8 NAC domain = biological target: T8, GST-NTL8 NAC domain (Arabidopsis thaliana, UniProt Q9XIN7 14-156); settings: protein: recombinant; tags: GST; chain copies: 2; dsDNA, one strand shown
# T8 sequence: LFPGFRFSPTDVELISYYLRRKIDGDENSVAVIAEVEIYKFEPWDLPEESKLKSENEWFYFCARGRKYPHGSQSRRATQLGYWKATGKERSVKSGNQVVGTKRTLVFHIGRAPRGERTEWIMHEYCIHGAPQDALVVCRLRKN
# Method in brief: as §1
# GST-SND1(1-203) = biological target: T9, GST-SND1(1-203) (Arabidopsis thaliana, UniProt Q9LPI7 1-203); settings: protein: recombinant; tags: GST; chain copies: 2; dsDNA, one strand shown
# T9 sequence: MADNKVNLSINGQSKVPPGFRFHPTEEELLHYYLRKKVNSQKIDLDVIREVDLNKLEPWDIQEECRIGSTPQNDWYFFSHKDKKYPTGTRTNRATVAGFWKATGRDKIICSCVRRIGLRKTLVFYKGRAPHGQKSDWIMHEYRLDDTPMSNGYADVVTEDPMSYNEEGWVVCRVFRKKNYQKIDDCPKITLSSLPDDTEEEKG
# Method in brief: as §1
# GST-VND3 NAC domain = biological target: T10, GST-VND3 NAC domain (Arabidopsis thaliana, UniProt Q9FH59 12-162); settings: protein: recombinant; tags: GST; chain copies: 2; dsDNA, one strand shown
# T10 sequence: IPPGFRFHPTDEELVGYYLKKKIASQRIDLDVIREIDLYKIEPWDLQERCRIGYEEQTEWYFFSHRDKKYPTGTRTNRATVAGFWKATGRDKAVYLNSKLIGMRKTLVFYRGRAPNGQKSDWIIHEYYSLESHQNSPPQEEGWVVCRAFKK
# Method in brief: as §1
# GST-VND7 NAC domain = biological target: T11, GST-VND7 NAC domain (Arabidopsis thaliana, UniProt Q9C8W9 9-158); settings: protein: recombinant; tags: GST; chain copies: 2; dsDNA, one strand shown
# T11 sequence: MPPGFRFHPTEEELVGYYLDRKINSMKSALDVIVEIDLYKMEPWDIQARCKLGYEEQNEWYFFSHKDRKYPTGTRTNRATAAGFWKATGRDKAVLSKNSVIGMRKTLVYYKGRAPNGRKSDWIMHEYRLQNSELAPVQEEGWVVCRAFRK
# Method in brief: as §1
# GST-WRKY1(266-371) = GST-WRKY1(266-371) (Arabidopsis thaliana, UniProt Q9SI37 266-371); settings: protein: recombinant; tags: GST; dsDNA, one strand shown
# Method in brief: as §1
# GST-NTL6(1-168) = GST-NTL6(1-168) (Arabidopsis thaliana, UniProt Q9SCK6 1-168); settings: protein: recombinant; tags: GST; chain copies: 2; dsDNA, one strand shown
# Method in brief: as §1
# Chain of GST-NTL6(1-168) (Q9SCK6 1-168): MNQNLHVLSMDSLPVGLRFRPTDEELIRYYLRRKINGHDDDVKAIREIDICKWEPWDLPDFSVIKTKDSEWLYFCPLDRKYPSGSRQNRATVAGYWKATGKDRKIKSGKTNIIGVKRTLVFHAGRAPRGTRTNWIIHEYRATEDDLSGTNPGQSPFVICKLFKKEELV
# Chain of GST-WRKY1(266-371) (Q9SI37 266-371): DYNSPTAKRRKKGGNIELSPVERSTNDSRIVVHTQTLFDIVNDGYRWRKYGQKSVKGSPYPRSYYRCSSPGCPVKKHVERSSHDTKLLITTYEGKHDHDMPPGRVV
Sequence,binding signal (GST-ANAC092(1-176)) [E-score],binding signal (GST-ANAC019 NAC domain) [E-score],binding signal (GST-ANAC055(1-171)) [E-score],binding signal (GST-ATAF1 NAC domain) [E-score],binding signal [1] [E-score],binding signal (GST-NAP(1-166)) [E-score],binding signal (GST-NST2(1-184)) [E-score],binding signal (GST-NTL8 NAC domain) [E-score],binding signal (GST-SND1(1-203)) [E-score],binding signal (GST-VND3 NAC domain) [E-score],binding signal (GST-VND7 NAC domain) [E-score],binding signal (GST-WRKY1(266-371)) [E-score],binding signal (GST-NTL6(1-168)) [E-score]
ACGCAATA,0.444,0.233,0.212,0.166,0.447,0.301,0.288,0.0551,0.419,0.312,0.288,0.0639,
GTTGACTA,,0.079,0.0652,0.103,0.133,,,,0.062,0.158,0.0849,0.49,0.072
ACGGAAGC,0.299,0.436,0.374,0.289,0.298,0.236,0.257,,0.209,0.385,0.266,,0.0877
TAGCGTAA,0.453,0.0774,0.173,0.281,0.454,0.221,0.412,,0.492,0.297,0.347,,0.123
GTTCCTTA,0.136,0.141,0.0564,0.151,0.237,0.117,0.139,0.329,0.376,0.249,0.147,,0.458
ACGTTTTC,0.382,0.248,0.304,0.336,0.401,0.29,0.32,0.225,0.322,0.303,0.327,,0.196
ATACGTAA,0.462,0.476,0.451,0.407,0.45,0.461,0.331,,0.393,0.462,0.458,,0.175
ATACGTAT,0.156,0.281,0.379,0.231,0.37,0.445,0.186,,0.211,0.347,0.293,,0.12
